# In PubChem BioAssay AID1159580 (chemical genetic matrix, 2015):
# Screen size: about 5,500 compounds; about 2,000 (36%) were called active. Not shown: some 18% with an inconclusive outcome. Some of the results follow. A number with no mark means an inactive call. Cut-off read from the data, not from the text of the source: active = normalized growth mostly below about 0.91 (no sharp cut-off); inconclusive = no clear call, values can overlap the other calls; inactive = mostly above about 0.92.
# Assay: chemical genetic growth profiling, strain panel (AID 1159580);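 note: tested at 20 µM; growth read once vehicle control cultures reached saturation at 30 °C; 1 = growth at the plate median or of vehicle wells; lower values mean less growth of the strain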
# Details: growth OD
# [1] = S. cerevisiae deletion strains, locus YAL013W, strain DEP1, active compounds read low
# [2] = S. cerevisiae deletion strains, locus YBR229C, strain ROT2, active compounds read low
# [3] = S. cerevisiae deletion strains, locus YDL101C, strain DUN1, active compounds read low
# [4] = S. cerevisiae deletion strains, locus YDR150W, strain NUM1, active compounds read low
# [5] = S. cerevisiae deletion strains, locus YEL061C, strain CIN8, active compounds read low
# [6] = S. cerevisiae deletion strains, locus YGR078C, strain PAC10, active compounds read low
# [7] = S. cerevisiae deletion strains, locus YHR030C, strain SLT2, active compounds read low
# [8] = S. cerevisiae deletion strains, locus YHR087W, strain rtc3, active compounds read low
# [9] = S. cerevisiae deletion strains, locus YJL187C, strain SWE1, active compounds read low
# [10] = S. cerevisiae deletion strains, locus YJR043C, strain POL32, active compounds read low
# [11] = S. cerevisiae deletion strains, locus YJR075W, strain HOC1, active compounds read low
# [12] = S. cerevisiae deletion strains, locus YKL190W, strain CNB1, active compounds read low
# [13] = S. cerevisiae deletion strains, locus YLR039C, strain RIC1, active compounds read low
# [14] = S. cerevisiae deletion strains, locus YLR058C, strain SHM2 (second series), active compounds read low
# [15] = S. cerevisiae deletion strains, locus YLR085C, strain ARP6, active compounds read low
# [16] = S. cerevisiae deletion strains, locus YLR262C, strain YPT6, active compounds read low
# [17] = S. cerevisiae deletion strains, locus YML094W, strain GIM5, active compounds read low
# [18] = S. cerevisiae deletion strains, locus YMR219W, strain ESC1, active compounds read low
# [19] = S. cerevisiae deletion strains, locus YMR263W, strain SAP30, active compounds read low
# [20] = S. cerevisiae deletion strains, locus YNL153C, strain GIM3, active compounds read low
# [21] = S. cerevisiae deletion strains, locus YNL298W, strain CLA4 (second series), active compounds read low
# [22] = S. cerevisiae deletion strains, locus YNL322C, strain KRE1, active compounds read low
# [23] = S. cerevisiae deletion strains, locus YNR030W, strain Alg12, active compounds read low
# [24] = S. cerevisiae deletion strains, locus YPL055C, strain LGE1, active compounds read low
# [25] = S. cerevisiae deletion strains, locus YPL241C, strain CIN2, active compounds read low
# [26] = S. cerevisiae deletion strains, locus YPR135W, strain CTF4, active compounds read low
compound,measurement,setting,value
CC1=C(OS(=O)(=O)c2cc(C)c(Cl)cc2Cl)C(=O)CC1,normalized growth,[1],0.993
same,normalized growth,[2],0.956
same,normalized growth,[3],0.968
same,normalized growth,[4],0.986
same,normalized growth,[5],1
same,normalized growth,[6],0.98
same,normalized growth,"S. cerevisiae deletion strains, locus YGR229C, strain SMI1, active compounds read low",0.968
same,normalized growth,[7],0.85
same,normalized growth,[8],0.974
same,normalized growth,[9],0.986
same,normalized growth,[10],0.991
same,normalized growth,[11],0.984
same,normalized growth,[12],0.976
same,normalized growth,[13],0.849
same,normalized growth,[14],0.968
same,normalized growth,[15],0.955
same,normalized growth,[16],0.866
same,normalized growth,[17],1
same,normalized growth,[18],0.985
same,normalized growth,[19],0.977
same,normalized growth,[20],0.971
same,normalized growth,[21],0.914
same,normalized growth,[22],0.97
same,normalized growth,[23],0.968
same,normalized growth,"S. cerevisiae deletion strains, locus YOL006C, strain TOP1, active compounds read low",0.897
same,normalized growth,[24],1.24 [resistant] (active)
same,normalized growth,[25],0.98
same,normalized growth,[26],0.87
COc1ccccc1N1CCN(S(=O)(=O)c2cc(C)c(Cl)cc2C)CC1,normalized growth,[1],0.985
same,normalized growth,[2],0.991
same,normalized growth,[3],0.957
same,normalized growth,[4],0.958
same,normalized growth,[5],0.994
same,normalized growth,[6],0.97
same,normalized growth,[7],1.01
same,normalized growth,[8],0.959
same,normalized growth,[9],0.991
same,normalized growth,[10],1
same,normalized growth,[11],0.989
same,normalized growth,[12],0.987
same,normalized growth,[13],0.981
same,normalized growth,[14],0.988
same,normalized growth,[15],1.01
same,normalized growth,[16],0.976
same,normalized growth,[17],0.958
same,normalized growth,[18],1
same,normalized growth,[19],1
same,normalized growth,[20],0.996
same,normalized growth,[21],0.982
same,normalized growth,[22],0.994
same,normalized growth,[23],0.982
same,normalized growth,[24],0.953
same,normalized growth,[25],1.06
same,normalized growth,[26],0.874
same,normalized growth,"S. cerevisiae strains, strain wild type, active compounds read low",0.985
